Measured values taken from PubChem BioAssay (NCATS).
“And” between values parts separate entries of the source, which are not always exact repeats. Equal values may be shown once. Results filed as inconclusive are left out. The source made the active and inactive calls. Calls come from the whole dose curve; as a rule, active = well fitted curve in the direction sought with a large enough effect; inconclusive = small, poorly fitted or top-dose-only effect, or another doubt; inactive = no such curve, though single readings can be large; an effect the other way counts as inactive or inconclusive.

What was measured:
[1] = molecular target: Cellular tumor antigen p53 (Homo sapiens) (UniProt P04637); experiment: Primary qHTS for small molecule compounds that upregulate eGFP-tagged delta133p53alpha (in N-terminal) cells. (AID 2060322); settings: NCI-H358 eGFP-delta133p53alpha fluorescence, 24 h; activation: active compounds read high; note: nearly all actives have a fitted effect of over 75% in size; note: potency is the fitted concentration of half-maximal effect;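 for activation: cells pre-induced with doxycycline then dosed without doxycycline; series mostly up to about 56 µM; 0% = DMSO vehicle and 100% = reference activator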
Chain of Cellular tumor antigen p53 (Homo sapiens) (P04637 whole entry, looked up): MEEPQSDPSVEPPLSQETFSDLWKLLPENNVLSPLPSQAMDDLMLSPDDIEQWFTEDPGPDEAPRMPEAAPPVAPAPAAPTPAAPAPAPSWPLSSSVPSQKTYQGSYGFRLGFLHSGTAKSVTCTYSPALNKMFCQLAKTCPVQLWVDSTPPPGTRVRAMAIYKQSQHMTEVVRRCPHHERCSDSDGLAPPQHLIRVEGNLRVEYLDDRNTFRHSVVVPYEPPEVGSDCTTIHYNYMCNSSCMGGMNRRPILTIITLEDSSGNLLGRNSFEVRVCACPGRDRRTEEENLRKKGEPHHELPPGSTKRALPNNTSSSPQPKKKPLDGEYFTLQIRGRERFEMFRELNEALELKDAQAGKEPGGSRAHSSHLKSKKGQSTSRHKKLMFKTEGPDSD
Method in brief: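 NCI-H358 cells pre-induced 24 h with 10 ng/ml doxycycline for eGFP-delta133p53alpha, plated dox-free and exposed 24 h at 37C to titrated compounds. Fixed, Hoechst-stained; gated GFP peak intensity by laser scanning cytometry, normalized to DMSO (0%) and 57.5 uM 5-azacytidine (100%).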

[2] = molecular target: Aldehyde dehydrogenase, mitochondrial (Homo sapiens) (UniProt P05091); experiment: qHTS for Inhibitors of the Aldehyde Dehydrogenase Family (ALDH2) Primary screen (AID 2061308);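 note: plate controls were vehicle for no effect and reference inhibitor for full effect; nearly all actives have a fitted effect of over 55% in size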
[3] = molecular target: Retinaldehyde dehydrogenase 3 (Homo sapiens) (UniProt P47895); experiment: qHTS for Inhibitors of the Aldehyde Dehydrogenase Family (ALDH1A3) Primary screen (AID 2061315);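 note: plate controls were DMSO vehicle for no effect and reference inhibitor for full effect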
[4] = molecular target: Retinaldehyde dehydrogenase 3 (Homo sapiens) (UniProt P47895); experiment: qHTS for Inhibitors of the Aldehyde Dehydrogenase Family (ALDH1A3) Confirmatory screens (AID 2061311); note: potency is the fitted concentration of half-maximal effect; nearly all actives have a fitted effect of over 60% in size
[5] = molecular target: Retinal dehydrogenase 2 (Homo sapiens) (UniProt O94788); experiment: qHTS for Inhibitors of the Aldehyde Dehydrogenase Family (ALDH1A2) Confirmation screens (AID 2061314); note: potency is the fitted concentration of half-maximal effect; nearly all actives have a fitted effect of over 65% in size
[6] = BET inhibitor-based combinations targeting novel dependencies in MECOM-rearranged (r) AML: SET-2 cell line (AID 2202231); settings: SET-2 AML cells viability, CellTiter-Glo luminescence, 48 h; viability: active compounds read low, series mostly up to about 46 µM;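 note: plate controls were DMSO treated cells for no effect and wells without cells for full effect; nearly all actives have a fitted effect of over 35% in size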
Method in brief: (§1)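 Here, 11-point titrations of each agent were applied to 500 seeded cells and incubated 48 hr; CellTiter-Glo signal, scaled against DMSO and empty wells, was integrated as AUC, then Z-scored within the individual line.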

[7] = BET inhibitor-based combinations targeting novel dependencies in MECOM-rearranged (r) AML: OCI-AML3 cell line (AID 2202232); settings: Potency: OCI-AML3 viability;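 note: series mostly up to about 46 µM; plate controls were DMSO vehicle wells for no effect and wells without cells for full effect; nearly all actives have a fitted effect of over 35% in size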
Method in brief: as §1

[8] = BET inhibitor-based combinations targeting novel dependencies in MECOM-rearranged (r) AML: MV-4-11 cell line (AID 2202233); note: nearly all actives have a fitted effect of over 45% in size; note: potency is the fitted concentration of half-maximal effect
Method in brief: (§2)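 Normalized to DMSO and empty-well controls, the luminescence data from CellTiter-Glo after 48 hr drug exposure were fitted across 11 concentrations. Reported metrics are area under the dose-response curve and its Z-transformed form.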

[9] = BET inhibitor-based combinations targeting novel dependencies in MECOM-rearranged (r) AML: HNT-34 cell line (AID 2202234);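 note: plate controls were vehicle wells for no effect and cell-free wells for full effect; nearly all actives have a fitted effect of over 35% in size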
Method in brief: as §2

[10] = BET inhibitor-based combinations targeting novel dependencies in MECOM-rearranged (r) AML: AML-191 cell line (AID 2202236;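 note: plate controls were vehicle wells for no effect and wells without cells for full effect; nearly all actives have a fitted effect of over 35% in size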)
Method in brief: as §1

[11] = BET inhibitor-based combinations targeting novel dependencies in MECOM-rearranged (r) AML: AML-194 cell line (AID 2202237;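 note: plate controls were vehicle wells for no effect and wells without cells for full effect; nearly all actives have a fitted effect of over 40% in size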)
Method in brief: as §1

[12] = BET inhibitor-based combinations targeting novel dependencies in MECOM-rearranged (r) AML: UCSD-AML1 cell line (AID 2202235);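 note: series mostly up to about 46 µM; plate controls were DMSO vehicle wells for no effect and blank wells for full effect; nearly all actives have a fitted effect of over 40% in size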
Method in brief: as §2

CCCC[N+]1(C)[C@@H]2CC(OC(=O)[C@H](CO)c3ccccc3)C[C@H]1[C@@H]1O[C@@H]12 (stereo not given in full)
inactive: activation [1] -28.8% and -9.82% | Potency [2] | Potency [3]

CO[C@@H]1[C@@H](O)[C@@H](O[C@H]2CC[C@]3(C=O)C4CC[C@]5(C)[C@@H](C6=CC(=O)OC6)CC[C@]5(O)[C@@H]4CC[C@H]3C2)O[C@@H](C)[C@H]1O[C@@H]1O[C@H](CO[C@@H]2O[C@H](CO)[C@@H](O)[C@H](O)[C@H]2O)[C@@H](O)[C@H](O)[C@H]1O (stereo not given in full)
inactive: activation [1] -9.92% | Potency [2] | Potency [3]

CCCCCn1cc(C(=O)C2C(C)(C)C2(C)C)c2ccccc21
inactive: activation [1] -0.955% | Potency [2] | Potency [3]

O=C1Nc2ccc3ncsc3c2/C1=C/c1cnc[nH]1
active: Potency [1] 2.39 µM
inactive: Potency [2] | Potency [3]

COc1cc2c(cc1OC)[C@@]13CCN4CC5=CCO[C@H]6CC(=O)N2[C@H]1[C@H]6[C@H]5C[C@H]43
inactive: activation [1] -22.1% | Potency [2] | Potency [3]

C[C@]12CC[C@H](O[C@@H]3O[C@H](CO)[C@@H](O)[C@H](O)[C@H]3O)CC1=CC[C@@H]1C2CC[C@]2(C)[C@@H](C3=CC(=O)OC3)CC[C@]12O (stereo not given in full)
inactive: activation [1] 0.763% | Potency [2] | Potency [3]

CC(C)C1(OO)C=C2C(=O)CC3C(C)(C(=O)O)CCCC3(C)C2CC1 (stereo not given)
inactive: activation [1] 11.5% | Potency [2] | Potency [3]

CN1CC[C@@]2(C)c3cc(O)ccc3N(C)C12 (stereo not given in full)
inactive: activation [1] -31.1%
active: Potency [4] 10.1 µM | Potency [5] 4.49 µM

CCOC(=O)Nc1ccc(NCc2ccc(F)cc2)cc1N
inactive: activation [1] -10.3% and -0.955% | Potency [2] | viability [6] 102% | Potency [7] | Potency [8] | Potency [9] | Potency [10] | Potency [11]

Cc1cc(SCc2sc(-c3ccc(C(F)(F)F)c(F)c3)nc2C)ccc1OCC(=O)O
inactive: activation [1] -16% and 31% | Potency [2] | Potency [3] | Potency [12] | Potency [11]
active: Potency [8] 18.6 µM

CC(C)OC(=O)c1ccnc2cc(C(OCCN3CCCCC3)c3ccccc3Cl)sc12 (stereo not given)
inactive: activation [1] -11.2% | Potency [3]

CNC(=O)c1ccc(N2C(=S)N(c3ccc(C#N)c(C(F)(F)F)c3)C(=O)C23CCC3)cc1F
inactive: activation [1] 38.4% and -8.11% | Potency [2] | Potency [3] | viability [6] 101% | Potency [10]
